The panel holds about 79,000 compounds, 15% with a hit somewhere; the sample as a whole holds those more often. A number with no mark means an inactive call. Calls of active or inactive are those of the source. Cut-off read from the data, not from the text of the source: active = growth inhibition above about 70%; inactive = the rest.
Key:
[1] = NCI Yeast Anticancer Drug Screen. Data for the mec2-1 strain (AID 157); details: S. cerevisiae mec2-1 strain, stronger effect = higher value
Procedure, shortened: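 Readout is yeast growth inhibition, normalised to vehicle-treated controls, in the mec2-1 strain exposed to compound.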

[2] = NCI Yeast Anticancer Drug Screen. Data for the rad14 strain (AID 159);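 note: 0% = growth of vehicle-treated control cultures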; details: S. cerevisiae rad14 strain growth inhibition, stronger effect = higher value
Procedure, shortened: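 Screen for anticancer potential: a yeast strain altered in DNA damage repair is grown with compound, and reduced growth is quantified against vehicle controls.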

[3] = NCI Yeast Anticancer Drug Screen. Data for the sgs1 mgt1 strain (AID 161);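 note: 0% = growth of cultures given vehicle only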; details: S. cerevisiae sgs1 mgt1 strain, stronger effect = higher value
Procedure, shortened: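 Growth of a repair-deficient yeast mutant was monitored after compound treatment and expressed as inhibition relative to vehicle-treated cultures.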

[4] = NCI Yeast Anticancer Drug Screen. Data for the CLN2oe strain (AID 163);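 note: 0% = growth of vehicle-only control cultures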; details: S. cerevisiae CLN2oe strain, stronger effect = higher value
Procedure, shortened: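 Values reflect how much compound exposure reduced yeast growth, referenced to vehicle-exposed cells. Assay organism is a strain with a defined genetic change affecting cell-cycle control.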

[5] = NCI Yeast Anticancer Drug Screen. Data for the cln2 rad14 strain (AID 165);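 note: 0% = growth equal to vehicle treated cultures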; details: S. cerevisiae cln2 rad14 strain, stronger effect = higher value
Procedure, shortened: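 Relative to vehicle controls, growth inhibition of compound-treated cln2 rad14 yeast was recorded.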

[6] = NCI Yeast Anticancer Drug Screen. Data for the bub3 strain (AID 167); details: S. cerevisiae bub3 mutant strain, stronger effect = higher value
Procedure, shortened: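 Screening used yeast with an engineered genetic alteration affecting cell cycle control. Compound-exposed cultures were compared with vehicle cultures, and reduced growth was taken as inhibition.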

[7] = NCI Yeast Anticancer Drug Screen. Data for the wt2 strain (AID 169);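 note: 0% = growth of vehicle-treated yeast cultures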; details: S. cerevisiae wt2 strain growth inhibition, stronger effect = higher value
Procedure, shortened: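 Values express reduction in yeast growth under compound treatment, referenced to vehicle-treated cells.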

[8] = NCI Yeast Anticancer Drug Screen. Data for the mlh1 strain (AID 171);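 note: 0% = growth of vehicle-treated control cultures of the same strain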; details: S. cerevisiae mlh1 strain growth inhibition, stronger effect = higher value
Procedure, shortened: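 Steps: expose the defined-mutant yeast strain to compound; expose a parallel culture to vehicle; measure growth; express compound effect as inhibition relative to the vehicle culture.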

[9] = NCI Yeast Anticancer Drug Screen. Data for the sgs1 strain (AID 173);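 note: 0% = growth of vehicle-only control cultures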; details: S. cerevisiae sgs1 mutant, stronger effect = higher value
Procedure, shortened: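 Treat defined-mutant yeast with compound; measure growth; calculate inhibition relative to vehicle-treated cells.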

[10] = NCI Yeast Anticancer Drug Screen. Data for the mlh1 rad18 strain (AID 175); details: S. cerevisiae mlh1 rad18 strain growth inhibition, stronger effect = higher value
Procedure, shortened: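 Test agents were incubated with a yeast strain of defined genotype (DNA damage repair defect). Inhibition of growth was derived by comparison with vehicle-exposed cultures.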

[11] = NCI Yeast Anticancer Drug Screen. Data for the rad18 strain (AID 177); details: S. cerevisiae rad18 mutant growth inhibition, stronger effect = higher value
Procedure, shortened: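 A genetically defined yeast mutant impaired in DNA damage repair was treated with test compounds, then its growth was measured against cultures receiving vehicle alone.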

[12] = NCI Yeast Anticancer Drug Screen. Data for the rad52 strain (AID 147);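 note: 0% = growth of vehicle-treated control cultures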; details: S. cerevisiae rad52 mutant growth inhibition, stronger effect = higher value
Procedure, shortened: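 Screen used a yeast mutant impaired in DNA repair. After compound exposure, growth was measured. Values reflect inhibition compared with vehicle-treated cells.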

[13] = NCI Yeast Anticancer Drug Screen. Data for the wt1 strain (AID 149);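 note: 0% = growth of vehicle-treated wt1 cultures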; details: S. cerevisiae wt1 strain (SPY 50644) growth inhibition, stronger effect = higher value
Procedure, shortened: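 Using yeast strain wt1, compound-induced growth inhibition was determined against vehicle-treated cultures.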

[14] = NCI Yeast Anticancer Drug Screen. Data for the rad50EPP+ strain (AID 151);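 note: 0% = growth of vehicle-treated control cultures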; details: S. cerevisiae rad50 mutant strain, stronger effect = higher value
Procedure, shortened: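 Exposing the rad50EPP+ strain to each compound, growth was compared with vehicle-only cultures to give inhibition.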

[15] = NCI Yeast Anticancer Drug Screen. Data for the mgt1 strain (AID 153); details: S. cerevisiae mgt1 mutant growth inhibition, stronger effect = higher value
Procedure, shortened: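 Genetically defined yeast (mgt1) treated with compound; inhibition of growth expressed against vehicle-treated controls.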

[16] = NCI Yeast Anticancer Drug Screen. Data for the rad50 strain (AID 155);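 note: 0% = growth of vehicle-only cultures of the same strain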; details: S. cerevisiae rad50 strain growth inhibition, stronger effect = higher value
Procedure, shortened: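 Relative growth inhibition (compound vs vehicle) was measured in yeast with a defined repair-gene alteration.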

[17] = at 5.0 µM (retest, dose inferred, filed as 0.5)
[18] = at 50.0 µM (retest, dose inferred, filed as 5.0)

CCCCCCCCNC(=O)C1=C(C)NC(C)=C(C(=O)NCCCCCCCC)C1
growth inhibition [1, 17]: -7%
growth inhibition ([1]; at 11.0 µM): 0%
growth inhibition ([1]; at 33.0 µM): -4%
growth inhibition [1, 18]: 14%
growth inhibition ([1]; at 50.0 µM): -5.25%
growth inhibition ([1]; at 100.0 µM): 7%
growth inhibition ([2]; at 1.2 µM): 1%
growth inhibition ([2]; at 3.7 µM): 0%
growth inhibition ([2]; at 11.0 µM): 2%
growth inhibition ([2]; at 33.0 µM): 4%
growth inhibition ([2]; at 100.0 µM): 11%
growth inhibition [3, 17]: -7%
growth inhibition [3, 18]: 4%
growth inhibition ([3]; at 50.0 µM): 0.45%
growth inhibition ([4]; at 1.2 µM): 4%
growth inhibition ([4]; at 3.7 µM): 2%
growth inhibition ([4]; at 11.0 µM): -1%
growth inhibition ([4]; at 33.0 µM): 0%
growth inhibition ([4]; at 100.0 µM): 2%
growth inhibition [5, 17]: 42%
growth inhibition [5, 18]: 2%
growth inhibition ([5]; at 50.0 µM): 35.4%
growth inhibition ([6]; at 1.2 µM): 0%
growth inhibition ([6]; at 3.7 µM): 0%
growth inhibition [6, 17]: 35%
growth inhibition ([6]; at 11.0 µM): 0%
growth inhibition ([6]; at 33.0 µM): 0%
growth inhibition [6, 18]: -4%
growth inhibition ([6]; at 50.0 µM): -6.55%
growth inhibition ([6]; at 100.0 µM): 2%
growth inhibition ([7]; at 1.2 µM): 1%
growth inhibition ([7]; at 3.7 µM): 1%
growth inhibition ([7]; at 11.0 µM): 0%
growth inhibition ([7]; at 33.0 µM): 1%
growth inhibition ([7]; at 100.0 µM): 2%
growth inhibition ([8]; at 1.2 µM): 0%
growth inhibition ([8]; at 3.7 µM): 2%
growth inhibition ([8]; at 11.0 µM): 0%
growth inhibition ([8]; at 33.0 µM): 2%
growth inhibition ([8]; at 100.0 µM): 8%
growth inhibition ([9]; at 1.2 µM): 2%
growth inhibition ([9]; at 3.7 µM): 3%
growth inhibition ([9]; at 11.0 µM): -3%
growth inhibition ([9]; at 33.0 µM): 3%
growth inhibition ([9]; at 100.0 µM): 14%
growth inhibition [10, 17]: 8%
growth inhibition [10, 18]: -5%
growth inhibition ([10]; at 50.0 µM): -23.8%
growth inhibition ([11]; at 1.2 µM): -1%
growth inhibition ([11]; at 3.7 µM): -2%
growth inhibition ([11]; at 11.0 µM): -4%
growth inhibition ([11]; at 33.0 µM): -8%
growth inhibition ([11]; at 100.0 µM): 2%

CN(C)CCn1c2c3ccccc3ccc2c2oc(=O)c3ccccc3c21
growth inhibition ([12]; at 1.2 µM): 24%
growth inhibition ([12]; at 3.7 µM): 21%
growth inhibition ([12]; at 11.0 µM): 94% (active)
growth inhibition ([12]; at 33.0 µM): 98% (active)
growth inhibition ([12]; at 100.0 µM): 97% (active)
growth inhibition ([13]; at 1.2 µM): 13%
growth inhibition ([13]; at 3.7 µM): 8%
growth inhibition ([13]; at 11.0 µM): 35%
growth inhibition ([13]; at 33.0 µM): 92% (active)
growth inhibition ([13]; at 100.0 µM): 92% (active)
growth inhibition ([14]; at 1.2 µM): 19%
growth inhibition ([14]; at 3.7 µM): 54%
growth inhibition ([14]; at 11.0 µM): 94% (active)
growth inhibition ([14]; at 33.0 µM): 97% (active)
growth inhibition ([14]; at 100.0 µM): 94% (active)
growth inhibition ([15]; at 1.2 µM): -7%
growth inhibition ([15]; at 3.7 µM): 10%
growth inhibition ([15]; at 11.0 µM): 49%
growth inhibition ([15]; at 33.0 µM): 96% (active)
growth inhibition ([15]; at 100.0 µM): 93% (active)
growth inhibition ([16]; at 1.2 µM): 21%
growth inhibition ([16]; at 3.7 µM): 51%
growth inhibition [16, 17]: 52%
growth inhibition ([16]; at 11.0 µM): 93% (active)
growth inhibition ([16]; at 33.0 µM): 97% (active)
growth inhibition [16, 18]: 95% (active)
growth inhibition ([16]; at 50.0 µM): 86.5% (active)
growth inhibition ([16]; at 100.0 µM): 92% (active)
growth inhibition ([1]; at 1.2 µM): 17%
growth inhibition ([1]; at 3.7 µM): 12%
growth inhibition [1, 17]: -12%
growth inhibition ([1]; at 11.0 µM): 40%
growth inhibition ([1]; at 33.0 µM): 95% (active)
growth inhibition [1, 18]: 98% (active)
growth inhibition ([1]; at 50.0 µM): 88.3% (active)
growth inhibition ([1]; at 100.0 µM): 91% (active)
growth inhibition ([2]; at 1.2 µM): 3%
growth inhibition ([2]; at 3.7 µM): -2%
growth inhibition ([2]; at 11.0 µM): 35%
growth inhibition ([2]; at 33.0 µM): 95% (active)
growth inhibition ([2]; at 100.0 µM): 91% (active)
growth inhibition [3, 17]: -1%
growth inhibition [3, 18]: 93% (active)
growth inhibition ([3]; at 50.0 µM): 89% (active)
growth inhibition ([4]; at 1.2 µM): -2%
growth inhibition ([4]; at 3.7 µM): -3%
growth inhibition ([4]; at 11.0 µM): 36%
growth inhibition ([4]; at 33.0 µM): 90% (active)
growth inhibition ([4]; at 100.0 µM): 89% (active)
growth inhibition [5, 17]: 4%
growth inhibition [5, 18]: 93% (active)
growth inhibition ([5]; at 50.0 µM): 84.5% (active)
growth inhibition ([6]; at 1.2 µM): -8%
growth inhibition ([6]; at 3.7 µM): 10%
growth inhibition [6, 17]: 3%
growth inhibition ([6]; at 11.0 µM): 19%
growth inhibition ([6]; at 33.0 µM): 93% (active)
growth inhibition [6, 18]: 95% (active)
growth inhibition ([6]; at 50.0 µM): 86.8% (active)
growth inhibition ([6]; at 100.0 µM): 95% (active)
growth inhibition ([7]; at 1.2 µM): 12%
growth inhibition ([7]; at 3.7 µM): 3%
growth inhibition ([7]; at 11.0 µM): 41%
growth inhibition ([7]; at 33.0 µM): 95% (active)
growth inhibition ([7]; at 100.0 µM): 95% (active)
growth inhibition ([8]; at 1.2 µM): -10%
growth inhibition ([8]; at 3.7 µM): -6%
growth inhibition ([8]; at 11.0 µM): 42%
growth inhibition ([8]; at 33.0 µM): 95% (active)
growth inhibition ([8]; at 100.0 µM): 92% (active)
growth inhibition ([9]; at 1.2 µM): 12%
growth inhibition ([9]; at 3.7 µM): 16%
growth inhibition ([9]; at 11.0 µM): 50%
growth inhibition ([9]; at 33.0 µM): 93% (active)
growth inhibition ([9]; at 100.0 µM): 92% (active)
growth inhibition [10, 17]: 10%
growth inhibition [10, 18]: 96% (active)
growth inhibition ([10]; at 50.0 µM): 82.7% (active)
growth inhibition ([11]; at 1.2 µM): 0%
growth inhibition ([11]; at 3.7 µM): -7%
growth inhibition ([11]; at 11.0 µM): 53%
growth inhibition ([11]; at 33.0 µM): 94% (active)
growth inhibition ([11]; at 100.0 µM): 91% (active)
